Inconclusive results are not listed. Calls of active or inactive are those of the source. Calls come from the whole dose curve; as a rule, active = well fitted curve in the direction sought with a large enough effect; inconclusive = small, poorly fitted or top-dose-only effect, or another doubt; inactive = no such curve, though single readings can be large; an effect the other way counts as inactive or inconclusive.
Legend:
[1] = biological target: Phospholipid hydroperoxide glutathione peroxidase GPX4 (Homo sapiens) (UniProt P36969); test: Primary qHTS Assay for Inhibitors of Recombinant Selenoprotein Glutathione Peroxidase 4 (GPX4) (AID 1845192); note: nearly all actives have a fitted effect of over 65% in size; for activity change, negative = inhibition: series mostly up to about 50 µM; % is set by controls: 0 for no effect and ±100 for the full control effect
In short: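 Steps: GPX4 plus compound, 30 min RT; add GR/GSH/NADPH master mix; start with cumene hydroperoxide; read 340/450 nm fluorescence at 0 and 15 min. Finals were 200 nM GPX4, 1 mM GSH, 0.5 mM CHP, 0.5 mM NADPH, 100 nM GR.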

[2] = biological target: Luciferin 4-monooxygenase (Photinus pyralis) (UniProt P08659); test: Primary firefly luciferase (FLuc) qHTS assay for identification of artifact compounds. (AID 1845220); note: nearly all actives have a fitted effect of over 60% in size; note: potency is the fitted concentration of half-maximal effect;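 for activity change, negative = inhibition: series mostly up to about 54 µM; plate controls were DMSO vehicle for no effect and no enzyme for full effect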
In short: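 Titrated compounds were incubated 15 min at RT, protected from light, with luciferin and ATP at 10 uM; reaction started with 10 nM FLuc, luminescence imaged at 5 min, and concentration-response fitted by Hill equation.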

[3] = Primary fluorescence-based thiol-reactive (MSTI) qHTS assay for identification of artifact compounds. (AID 1845221); note: nearly all actives have a fitted effect of over 65% in size; note: potency is the fitted concentration of half-maximal effect;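 for activity change, negative = thiol reactive: series mostly up to about 54 µM; thiol-reactive compounds lower the probe fluorescence signal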
In short: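 qHTS titration of compound; 4 uM MSTI, PBS pH 7.4, 2% DMSO; 1 h RT, dark; fluorescence 525/598 nm; normalized to Acetyl-MSTI and MSTI; 4-parameter Hill fit.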

[4] = test system: Nanoluciferase (engineered Oplophorus gracilirostris luciferase); test: Primary Nanoluciferase (NLuc) qHTS assay for identification of artifact compounds. (AID 1845222);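 note: NLuc secreted into diluted conditioned medium of S16 cells; series mostly up to about 54 µM; 0% = DMSO and -100% = no enzyme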
In short: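 qHTS format, against NLuc in S16 cell-conditioned medium. Nano-Glo substrate 1:100 was added after 15 min at room temperature. Luminescence was taken after a further 5 min.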

[5] = Primary redox qHTS assay for identification of artifact compounds. (AID 1845223);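 note: 0% = DMSO and 100% = reference compound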
In short: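 Redox-cycling detection via DTT (250 uM final) oxidation coupled to Amplex Red (25 uM)/HRP (250 mU/mL) in HBSS. 15 min preincubation plus 30 min after DTT, room temperature. Ex/Em 525/598 nm; 4-parameter Hill fit against DMSO and 10 uM DA3003.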

[6] = biological target: Cytochrome P450 3A4 (Homo sapiens) (UniProt P08684); test: qHTS for inhibitors of CYP3A4 against the NCATS DSHEA and TCM libraries (AID 1919971);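 note: % is set by controls: 0 for no effect and ±100 for the full control effect; inhibition lowers luminescence from luciferin made by CYP3A4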
Text: Assay Development and Screening Technology Laboratory (ADST)
National Center for Advancing Translational Sciences (NCATS), Rockville, MD
National Institute of Health (NIH), Bethesda, Maryland
Dietary Supplements and Natural Products have minor oversight of their safety and efficacy. We assembled a collection of Dietary Supplements and Natural Products (DSNP) as well as Traditional Chinese Medicinal (TCM) Plant extracts, which were screened against an in vitro panel of assays, including a liver cytochrome p450 enzyme panel, CAR/PXR signaling pathways, and P-gp transporter assays, to assess their activity. This pipeline facilitated the interrogation of Natural Product-Drug Interaction (NaPDI) through prominent metabolizing pathways. In addition, we compared the activity profiles of the DSNP/TCM substances with those of an approved drug collection. Many of the approved drugs have well-annotated mechanisms of action (MOA) while the MOAs for most of the DSNP and TCM samples remain unknown. Based on the premise that compounds with similar activity profiles tend to share similar targets or MOA, we clustered the library activity profiles to identify overlap with the NCATS Pharmaceutical Collection to predict the MOAs of the DSNP/TCM substances. Overall, we highlight four significant bioactivity profiles (measured by p-values) as examples of this prediction. To assess broad cytotoxicity, we employed screening against a HepG2 cell line. In addition, transporter-mediated drug interactions are utilized in the characterization of DDIs using a P-glycoprotein (P-gp) assays. To profile potential P-gp activity, a differential cell viability was measured against two cell lines: a parental KB-3-1 human cervical adenocarcinoma cell line and the drug-resistant subline KB-8-5-11 that overexpresses P-gp.
To this end, we profiled both collections for potential CAR and/or PXR activity, employing a previously published 1536-well qHTS assay.
[1] Lee TD, et al. A High-Throughput Screen of a Library of Therapeutics Identifies Cytotoxic Substrates of P-glycoprotein. Mol Pharmacol. Nov 2019;96(5):629-640. doi:10.1124/mol.119.115964
PROTOCOL TABLE (as described by Inglese J, Shamu CE and Guy RK. 2007)
SEQUENCE No. (e.g., 1, 2, 3, etc.); […] (e.g., Cells, Incubation, Reagent, etc.); VALUE; DESCRIPTION.
1; Reagent; 2 uL; cytochrome P450 enzyme and luciferin substrate or buffer only, white solid-bottom Greiner plate.
2; Compounds and control; 16 nL; Kalypsis pintool (Wako USA) equipped with a 1536-well pin head to transfer to the assay plates.
3; Incubation; 15 min; room temperature.
4; Reagent; 2 uL; nicotinamide adenine dinucleotide phosphate (NADPH).
5; Incubation; 30 - 45 min; room temperature in the dark.
6; Reagent; 4 uL; P450-Glo assay detection reagent.
7; Centrifuge; 1000 RPM; 15 seconds.
8; Incubation; 30 min; room temperature.
9; Read; Luminescence; ViewLux plate reader.
NOTES (numbers refer to Sequence numbers above)
1. A 2 uL mixture of corresponding enzymes and luciferin substrate (final concentrations CYP enzyme-specific and pro-luciferin substrate-specific) or minus-enzyme (assay buffer conditions supplied by the manufacturer for respective enzyme isoform; typically, 100 mM KPO4) and luciferin substrate were dispensed using a BioRAPTR FRD (Beckman Coulter, Brea, CA) into columns of a 1536-well white solid-bottom medium binding plate (Greiner Bio-One, Monroe, NC). Five isoforms of cytochrome P450 were used (CYP1A2, CYP2C9, CYP2C19, CYP2D6, and CYP3A4).
2. […]

[7] = biological target: Cytochrome P450 2D6 (Homo sapiens) (UniProt P10635); test: qHTS for inhibitors of CYP2D6 against the NCATS DSHEA and TCM libraries (AID 1919972); note: % is set by controls: 0 for no effect and ±100 for the full control effect
In short: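 qHTS, concentration–response format with most substances from 19.5 nM. CYP2D6 + pro-luciferin substrate, 15 min with compound, then 1x NADPH regen, 30–45 min RT dark. Glo detection 30 min, luminescence. Quinidine control.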

[8] = biological target: Cytochrome P450 2C9 (Homo sapiens) (UniProt P11712); test: qHTS for inhibitors of CYP2C9 against the NCATS DSHEA and TCM libraries (AID 1919973);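 note: luminogenic pro-luciferin CYP2C9 substrate turned into luciferin with NADPH regeneration; series mostly up to about 34 µM; % is set by controls: 0 for no effect and ±100 for the full control effect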
In short: (§1)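 Isoform-specific enzyme and substrate levels; enzyme-free wells as background. Reaction: 1x NADPH regenerating system, 30-45 min, room temperature, shielded from light; luminescent detection reagent added, 30 min.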

[9] = biological target: Cytochrome P450 2C19 (Homo sapiens) (UniProt P33261); test: qHTS for inhibitors of CYP2C19 against the NCATS DSHEA and TCM libraries (AID 1919974);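 note: luminescence from luciferin released by CYP2C19 oxidation of a pro-luciferin substrate; potency is the fitted concentration of half-maximal effect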
In short: as §1

[10] = KB-3-1 P-gp reporter qHTS against the NCATS DSHEA and TCM libraries (AID 1919975); note: 0% is about no effect
In short: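 KB-3-1 parental line, 1536-well qHTS: cells seeded, ~4 h attachment, pintool compound addition, ~72 h at 37C, then CellTiter-Glo, 30 min RT, luminescence. Concentration-response format.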

Sequence of Phospholipid hydroperoxide glutathione peroxidase GPX4 (Homo sapiens) (P36969 whole entry, looked up): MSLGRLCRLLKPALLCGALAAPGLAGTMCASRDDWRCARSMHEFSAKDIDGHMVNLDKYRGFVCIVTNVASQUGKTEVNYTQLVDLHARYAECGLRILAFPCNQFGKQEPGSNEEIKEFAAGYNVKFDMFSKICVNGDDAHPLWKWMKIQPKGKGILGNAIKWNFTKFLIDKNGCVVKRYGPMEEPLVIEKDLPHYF
Sequence of Cytochrome P450 2D6 (Homo sapiens) (P10635 whole entry, looked up): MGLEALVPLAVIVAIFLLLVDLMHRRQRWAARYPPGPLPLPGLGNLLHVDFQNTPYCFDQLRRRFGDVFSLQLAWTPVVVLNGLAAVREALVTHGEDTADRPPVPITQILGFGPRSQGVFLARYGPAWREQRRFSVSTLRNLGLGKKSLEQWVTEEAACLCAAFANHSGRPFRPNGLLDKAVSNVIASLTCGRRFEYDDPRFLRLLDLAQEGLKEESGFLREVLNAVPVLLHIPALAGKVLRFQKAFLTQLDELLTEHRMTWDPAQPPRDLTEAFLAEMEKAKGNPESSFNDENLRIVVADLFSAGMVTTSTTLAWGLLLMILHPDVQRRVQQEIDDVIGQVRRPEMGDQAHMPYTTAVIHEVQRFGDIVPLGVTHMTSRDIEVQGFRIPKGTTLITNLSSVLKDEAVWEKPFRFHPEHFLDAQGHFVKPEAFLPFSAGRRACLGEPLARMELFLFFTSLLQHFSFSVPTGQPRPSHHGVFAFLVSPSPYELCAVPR
Sequence of Cytochrome P450 2C19 (Homo sapiens) (P33261 whole entry, looked up): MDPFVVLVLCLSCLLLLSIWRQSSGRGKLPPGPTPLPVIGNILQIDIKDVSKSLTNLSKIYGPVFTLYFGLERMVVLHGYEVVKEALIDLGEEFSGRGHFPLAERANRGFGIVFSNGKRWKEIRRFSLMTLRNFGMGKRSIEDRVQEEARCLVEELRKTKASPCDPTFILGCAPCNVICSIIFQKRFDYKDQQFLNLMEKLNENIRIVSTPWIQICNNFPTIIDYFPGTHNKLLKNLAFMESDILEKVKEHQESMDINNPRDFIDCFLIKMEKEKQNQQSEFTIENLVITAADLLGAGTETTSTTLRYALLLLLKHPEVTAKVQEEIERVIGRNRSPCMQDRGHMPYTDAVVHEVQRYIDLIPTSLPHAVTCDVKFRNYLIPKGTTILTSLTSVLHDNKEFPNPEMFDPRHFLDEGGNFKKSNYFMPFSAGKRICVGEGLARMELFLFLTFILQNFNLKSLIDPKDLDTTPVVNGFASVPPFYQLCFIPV
Sequence of Cytochrome P450 2C9 (Homo sapiens) (P11712 whole entry, looked up, canonical isoform): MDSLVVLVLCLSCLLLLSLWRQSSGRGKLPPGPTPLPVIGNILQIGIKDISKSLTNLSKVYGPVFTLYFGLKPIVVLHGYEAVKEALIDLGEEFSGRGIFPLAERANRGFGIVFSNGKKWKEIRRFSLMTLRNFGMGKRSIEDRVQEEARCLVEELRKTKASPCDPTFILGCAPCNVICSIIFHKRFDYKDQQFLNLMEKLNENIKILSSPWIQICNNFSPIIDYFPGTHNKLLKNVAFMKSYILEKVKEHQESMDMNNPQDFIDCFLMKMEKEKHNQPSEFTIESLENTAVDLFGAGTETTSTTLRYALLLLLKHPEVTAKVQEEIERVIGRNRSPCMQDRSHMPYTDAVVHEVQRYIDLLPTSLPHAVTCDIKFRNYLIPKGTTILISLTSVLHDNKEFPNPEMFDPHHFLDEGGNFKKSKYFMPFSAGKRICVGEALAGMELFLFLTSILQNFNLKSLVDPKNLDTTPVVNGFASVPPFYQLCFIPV
Sequence of Cytochrome P450 3A4 (Homo sapiens) (P08684 whole entry, looked up): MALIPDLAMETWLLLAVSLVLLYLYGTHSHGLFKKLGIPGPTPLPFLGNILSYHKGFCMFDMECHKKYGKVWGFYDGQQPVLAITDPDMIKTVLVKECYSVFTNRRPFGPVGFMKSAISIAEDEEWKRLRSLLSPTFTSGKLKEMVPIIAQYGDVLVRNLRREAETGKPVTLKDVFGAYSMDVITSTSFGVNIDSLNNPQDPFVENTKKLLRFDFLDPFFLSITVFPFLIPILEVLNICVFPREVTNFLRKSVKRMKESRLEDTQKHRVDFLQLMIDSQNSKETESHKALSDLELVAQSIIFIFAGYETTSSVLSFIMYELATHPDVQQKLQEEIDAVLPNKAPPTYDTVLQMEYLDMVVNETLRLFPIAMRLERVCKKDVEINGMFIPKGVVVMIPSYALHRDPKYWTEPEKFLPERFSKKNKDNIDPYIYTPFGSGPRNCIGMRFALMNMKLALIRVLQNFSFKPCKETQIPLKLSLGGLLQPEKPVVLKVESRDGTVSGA

CC1(C)CC[C@]2(C(=O)O)CC[C@]3(C)C(=CCC4[C@@]5(C)CC[C@H](O[C@@H]6O[C@H](CO)[C@@H](O)[C@H](O)[C@H]6O[C@@H]6O[C@H](CO)[C@@H](O)[C@H](O)[C@H]6O)[C@@](C)(CO)C5CC[C@]43C)[C@@H]2C1 (stereo not given in full)
inactive: Potency [1] | Potency [2] | Potency [3] | Potency [4] | Potency [5]

CC/C=C\C/C=C\C/C=C\CCCCCCCC(=O)OCC(O)COC1OC(CO)C(O)C(O)C1O (stereo not given)
inactive: Potency [1] | Potency [2] | Potency [3] | Potency [4] | Potency [5]

O=C1CCC(=O)N(O)CCCCCNC(=O)CCC(=O)N(O)CCOCCNC(=O)CCC(=O)N(O)CCCCCN1
inactive: Potency [1] | Potency [2] | Potency [3] | Potency [4] | Potency [5]

CC(=O)NC[C@H]1CN(c2ccc(N3CCN(C(=O)CO)CC3)c(F)c2)C(=O)O1
inactive: Potency [1] | Potency [2] | Potency [3] | Potency [4] | Potency [5]

C1CCC[C@H]2CCCN3CC[C@@H](CCCCCC[C@@H]4CCCN5CC[C@@H](CC1)O[C@@H]45)O[C@@H]23
inactive: activity change, negative = inhibition [1] -4.98% [at 0.121 µM] | outcome [2] inactive [at 0.0969 µM] | activity change, negative = thiol reactive [3] 0.0753% [at 0.0963 µM] | activity, negative = inhibition [4] 2.4% [at 0.0969 µM] | redox activity (% of DA3003) [5] -1.13% [at 0.0963 µM]

CC(C)C(C(=O)N(C)C(C)C(N)=O)N(C)C(=O)C1CCCN1C(=O)/C=C/C=C/C(O)C(C)O (stereo not given)
inactive: Potency [1] | Potency [2] | Potency [3] | Potency [4] | Potency [5]

OCc1ccc(O[C@@H]2O[C@H](CO)[C@@H](O)[C@H](O)[C@H]2O)cc1
inactive: Potency [1] | Potency [2] | Potency [3] | Potency [4] | Potency [5]

O=C(O)[C@@H]1C[C@H]2C[C@@H](CCc3nn[nH]n3)CC[C@H]2CN1
inactive: Potency [1] | Potency [2] | Potency [3] | Potency [4] | Potency [5]

C[C@H]1CC[C@@H]2N(C1)C[C@@H]1[C@H]([C@@H](O)[C@H](O)[C@]3(O)[C@H]1C[C@@]14OC5(O)[C@@H](C[C@@H](O)[C@@H]31)[C@]4(C)CC[C@@H]5O)[C@]2(C)O
inactive: Potency [1] | Potency [2] | Potency [3] | Potency [4] | Potency [5]

CNC12CC3C[C@@](C)(C1)C[C@](C)(C3)C2
inactive: Potency [1] | Potency [2] | Potency [3] | Potency [4] | Potency [5]

CC12CCC3c4ccc(O)cc4CCC3C1CC(OC1OC(C(=O)O)C(O)C(O)C1O)C2O (stereo not given)
inactive: Potency [1] | Potency [2] | Potency [3] | Potency [5]

C[C@@H]1O[C@@H](O[C@@H]2[C@@H](O)[C@@H](O[C@]3(CO)O[C@H](CO)[C@@H](O)[C@@H]3OC(=O)/C=C/c3ccc(O)cc3)O[C@H](CO)[C@H]2OC(=O)/C=C/c2ccc(O)cc2)[C@H](O)[C@H](O)[C@H]1O[C@@H]1O[C@@H](C)[C@H](O[C@@H]2OC[C@](O)(CO)[C@H]2O)[C@@H](O)[C@H]1O
inactive: Potency [1] | activity change, negative = inhibition [2] -0.433% [at 11.6 µM] | activity change, negative = thiol reactive [3] 79.7% [at 11.5 µM] | activity, negative = inhibition [4] 0% [at 11.6 µM] | redox activity (% of DA3003) [5] 17.5% [at 11.5 µM]

c1ccc(-c2ncc(CN3CCN(c4ncccn4)CC3)[nH]2)cc1
inactive: Potency [1] | Potency [2] | Potency [3] | Potency [4] | Potency [5]

CNCc1ccc(-c2cc(-c3nc(-c4ccc(S(=O)(=O)C(C)C)cc4)cnc3N)on2)cc1
inactive: Potency [1] | Potency [2] | Potency [3] | Potency [4] | Potency [5]

COC(=O)C1(C)CCC2(C(=O)O)CCC3(C)C(=CCC4C5(C)CC(O)C(OC6OCC(O)C(O)C6O)C(C)(CO)C5CCC43C)C2C1 (stereo not given)
inactive: Potency [1] | Potency [2] | Potency [3] | Potency [4] | Potency [5]

CC(C)=CCC[C@](C)(O[C@@H]1O[C@H](CO[C@@H]2O[C@H](CO)[C@@H](O)[C@H](O)[C@H]2O)[C@@H](O)[C@H](O)[C@H]1O)C1CC[C@]2(C)[C@@H]1[C@H](O)CC1[C@@]3(C)CC[C@H](O[C@@H]4O[C@H](CO)[C@@H](O)[C@H](O)[C@H]4O[C@@H]4O[C@H](CO)[C@@H](O)[C@H](O)[C@H]4O)C(C)(C)[C@@H]3CC[C@]12C (stereo not given in full)
active: Potency [9] 1 µM
inactive: Potency [1] | activity change, negative = inhibition [2] -9.29% [at 11.6 µM] | activity change, negative = thiol reactive [3] 44.5% [at 11.5 µM] | activity, negative = inhibition [4] 0.108% [at 11.6 µM] | outcome [6] | outcome [7] | outcome [8] | outcome [10]

CC1(C)CCC(C)(C)c2cc(C3(c4ccc(C(=O)O)cc4)OCCO3)ccc21
inactive: Potency [1] | Potency [2] | Potency [3] | Potency [4] | Potency [5]

C[C@@]12CC[C@@H]3[C@@](CC[C@H]4[C@@]3(C)CCC[C@@]4(C)C(=O)O)(CC1=O)C2
active: Potency [9] 14.1 µM
inactive: Potency [1] | Potency [2] | Potency [3] | Potency [4] | Potency [5] | outcome [7] | outcome [10]

N#Cc1cc(F)cc(-c2nc(-c3ccccn3)no2)c1
active: Potency [2] 7.57 µM
inactive: Potency [1] | Potency [3] | Potency [4] | Potency [5]

CC1(C)CC[C@]2(C(=O)O[C@@H]3O[C@H](CO)[C@@H](O)[C@H](O)[C@H]3O)CC[C@]3(C)C(=CCC4[C@@]5(C)C[C@@H](O)[C@H](O)[C@@](C)(CO)C5CC[C@]43C)C2[C@@H]1O (stereo not given in full)
active: Potency [3] 3.16 µM
inactive: Potency [1] | Potency [2] | Potency [5]

From PubChem BioAssay (NCATS)
